# In PubChem BioAssay (EPA / NIEHS):
# Calls of active or inactive are those of the source. The calls were made as follows: active = hit-call score of the fitted dose curve at least 0.9, where 1 is the maximum; inactive = score below 0.9.
# Key:
# Conditions in all cases: mRNA level, 48 h; actives raise or lower the signal
# [1] = read-out: Insulin Like Growth Factor 1 (IGF1), IGF1 (gene 3479); assay: LTEA_HepaRG_IGF1: Life Technologies and Expression Analysis (LTEA) Assay for Insulin Like Growth Factor 1 (IGF1) using HepaRG (AID 2283506)
# How it was run: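 Differentiated human HepaRG cells were dosed for 48 h in serum-free induction medium with 0.5% DMSO, eight half-log concentrations up to 100 uM, in duplicate. IGF1 mRNA was quantified by qRT-PCR normalized to ACTB, GAPDH, POLR2A; bidirectional fitting versus DMSO.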
# [2] = read-out: Intercellular Adhesion Molecule 1 (ICAM1), ICAM1 (gene 3383); assay: LTEA_HepaRG_ICAM1: Life Technologies and Expression Analysis (LTEA) Assay for Intercellular Adhesion Molecule 1 (ICAM1) using HepaRG (AID 2283507)
# How it was run: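 HepaRG, 48 h exposure, 8-pt half-log series from 100 uM, 0.5% DMSO vehicle, duplicates. Readout: TaqMan qRT-PCR mRNA, housekeeping-normalized (ACTB/GAPDH/POLR2A). Bidirectional curve fit vs DMSO baseline.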
# [3] = read-out: Insulin-like growth factor-binding protein 1 (IGFBP1), IGFBP1 (gene 3484); assay: LTEA_HepaRG_IGFBP1: Life Technologies and Expression Analysis (LTEA) Assay for Insulin-like growth factor-binding protein 1 (IGFBP1) using HepaRG (AID 2283508)
# How it was run: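 qRT-PCR mRNA read-out (TaqMan, Fluidigm array), normalised to three housekeeping genes; HepaRG cells, 48 h exposure, 8-pt half-log series from 100 uM, 0.5% DMSO vehicle; bidirectional curve fit vs DMSO baseline.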
# [4] = read-out: Interleukin 6 Receptor (IL6R), IL6R (gene 3570); assay: LTEA_HepaRG_IL6R: Life Technologies and Expression Analysis (LTEA) Assay for Interleukin 6 Receptor (IL6R) using HepaRG (AID 2283510)
# How it was run: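 Differentiated human HepaRG cells, plated 48 h then switched to serum-free induction medium, were dosed in duplicate for 48 h at eight half-log concentrations up to 100 uM in 0.5% DMSO. IL6R mRNA quantified by qRT-PCR, normalized to ACTB/GAPDH/POLR2A; bidirectional fit versus DMSO.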
# [5] = read-out: Potassium channel subfamily K member 1 (KCNK1), KCNK1 (gene 3775); assay: LTEA_HepaRG_KCNK1: Life Technologies and Expression Analysis (LTEA) Assay for Potassium channel subfamily K member 1 (KCNK1) using HepaRG (AID 2283511)
# How it was run: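 Differentiated human HepaRG cells in serum-free induction medium were exposed in duplicate for 48 h to 8 half-log concentrations up to 100 uM in 0.5% DMSO. KCNK1 mRNA was measured by TaqMan qRT-PCR, normalized to ACTB, GAPDH and POLR2A, and fitted bidirectionally versus DMSO.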
# [6] = read-out: Keratin 19 (KRT19), KRT19 (gene 3880); assay: LTEA_HepaRG_KRT19: Life Technologies and Expression Analysis (LTEA) Assay for Keratin 19 (KRT19) using HepaRG (AID 2283512)
# How it was run: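 HepaRG, 48 h chemical exposure, 8-pt half-log CRC from 100 uM, 0.5% DMSO vehicle, duplicates. Readout: TaqMan qRT-PCR of KRT19 mRNA, housekeeping-normalized (ACTB/GAPDH/POLR2A). Bidirectional fit vs DMSO baseline.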
# [7] = read-out: JUN Transcription Factor, JUN (gene 3725); assay: LTEA_HepaRG_JUN: Life Technologies and Expression Analysis (LTEA) Assay for JUN Transcription Factor using HepaRG (AID 2283513)
# How it was run: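 Differentiated HepaRG cells were exposed to chemicals for 48 h in serum-free induction medium, 8 concentrations from 100 uM in half-log steps, 0.5% DMSO vehicle, in duplicate. JUN mRNA was quantified by TaqMan qRT-PCR, normalized to ACTB, GAPDH, POLR2A.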
# [8] = read-out: Lipase C (LIPC), LIPC (gene 3990); assay: LTEA_HepaRG_LIPC: Life Technologies and Expression Analysis (LTEA) Assay for Lipase C (LIPC) using HepaRG (AID 2283514)
# How it was run: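 Differentiated human HepaRG cells in serum-free induction medium were exposed in duplicate for 48 h to eight concentrations (top 100 uM, half-log steps, 0.5% DMSO). LIPC mRNA was quantified by TaqMan qRT-PCR, normalized to ACTB, GAPDH and POLR2A, with bidirectional fitting versus DMSO.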
# [9] = read-out: MicroRNA 122 (MIR122), gene 406906; assay: LTEA_HepaRG_MIR122: Life Technologies and Expression Analysis (LTEA) Assay for MicroRNA 122 (MIR122) using HepaRG (AID 2283516); also: the transcript read is the microRNA miR-122
# How it was run: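 Differentiated human HepaRG cells were exposed 48 h in serum-free induction medium to eight half-log concentrations (top 100 uM, 0.5% DMSO). Transcript level was measured by TaqMan qRT-PCR, normalized to ACTB, GAPDH and POLR2A, and fitted bidirectionally versus DMSO.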
# [10] = read-out: matrix metalloproteinase-10 (MMP10), MMP10 (gene 4319); assay: LTEA_HepaRG_MMP10: Life Technologies and Expression Analysis (LTEA) Assay for matrix metalloproteinase-10 (MMP10) using HepaRG (AID 2283517)
# How it was run: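 HepaRG, collagen I, ~100,000 cells/well; serum-free induction medium; 48 h exposure, duplicate, 8-pt half-log to 100 uM, 0.5% DMSO. Readout: TaqMan qRT-PCR, normalized to ACTB/GAPDH/POLR2A; bidirectional fit vs DMSO.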
# MYC, MYC (gene 4609) = assay: LTEA_HepaRG_MYC: Life Technologies and Expression Analysis (LTEA) Assay for MYC using HepaRG (AID 2283518)
# How it was run: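 qRT-PCR read-out of MYC transcript (Fluidigm TaqMan, housekeeping-normalized) after 48 h chemical exposure of HepaRG cells; eight concentrations, top 100 uM, half-log steps. Bidirectional curve fitting against 0.5% DMSO vehicle baseline.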
# [11] = read-out: Paternally Expressed 10 (PEG10), PEG10 (gene 23089); assay: LTEA_HepaRG_PEG10: Life Technologies and Expression Analysis (LTEA) Assay for Paternally Expressed 10 (PEG10) using HepaRG (AID 2283520)
# How it was run: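 Differentiated HepaRG cells, plated 48 h then switched to serum-free induction medium, were exposed in duplicate for 48 h to eight half-log concentrations topping at 100 uM in 0.5% DMSO. PEG10 mRNA was quantified by TaqMan qRT-PCR, normalised to ACTB, GAPDH and POLR2A.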
# [12] = read-out: Nuclear factor NF-kappa-B p105 subunit (Homo sapiens) (UniProt P19838); assay: LTEA_HepaRG_NFKB1: Life Technologies and Expression Analysis (LTEA) Assay for Nuclear Factor Kappa B Subunit 1 (NFKB1) using HepaRG (AID 2283521);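 also: TaqMan qRT-PCR transcript normalised to ACTB GAPDH and POLR2A housekeeping genes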
# How it was run: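 Differentiated human HepaRG cells were exposed for 48 h in serum-free induction medium to eight concentrations (top 100 uM, half-log steps, 0.5% DMSO), in duplicate. NFKB1 mRNA was measured by TaqMan qRT-PCR, normalized to ACTB/GAPDH/POLR2A, and fitted bidirectionally against DMSO.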
# [13] = read-out: Protein phosphatase 2A (PPP2R4), PTPA (gene 5524); assay: LTEA_HepaRG_PPP2R4: Life Technologies and Expression Analysis (LTEA) Assay for Protein phosphatase 2A (PPP2R4) using HepaRG (AID 2283522)
# How it was run: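 Differentiated HepaRG cells in serum-free induction medium were exposed in duplicate for 48 h to eight concentrations, top 100 uM with half-log dilutions, in 0.5% DMSO. PPP2R4 mRNA was quantified by TaqMan qRT-PCR, normalized to ACTB, GAPDH and POLR2A.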
# [14] = read-out: Phosphatase and tensin (PTEN), PTEN (gene 5728); assay: LTEA_HepaRG_PTEN: Life Technologies and Expression Analysis (LTEA) Assay for Phosphatase and tensin (PTEN) using HepaRG (AID 2283523)
# How it was run: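 Differentiated human HepaRG cells, plated 48 h then switched to serum-free induction medium, were exposed in duplicate for 48 h to eight half-log concentrations up to 100 uM in 0.5% DMSO. PTEN mRNA measured by TaqMan qRT-PCR, normalized to ACTB/GAPDH/POLR2A, bidirectional fit versus DMSO.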
# [15] = read-out: solute carrier (SLC22A1), SLC22A1 (gene 6580); assay: LTEA_HepaRG_SLC22A1: Life Technologies and Expression Analysis (LTEA) Assay for solute carrier (SLC22A1) using HepaRG (AID 2283524)
# How it was run: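 Human HepaRG cells were plated 48 h, switched to serum-free induction medium, then exposed in duplicate for 48 h to 8-point half-log series from 100 uM in 0.5% DMSO. SLC22A1 mRNA measured by qRT-PCR, normalized to ACTB/GAPDH/POLR2A, fitted bidirectionally versus DMSO.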
# [16] = read-out: Lipoprotein lipase (LPL), LPL (gene 4023); assay: LTEA_HepaRG_LPL: Life Technologies and Expression Analysis (LTEA) Assay for Lipoprotein lipase (LPL) using HepaRG (AID 2283515)
# How it was run: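 Differentiated human HepaRG cells in serum-free induction medium were exposed in duplicate for 48 h to eight half-log concentrations (top 100 uM) in 0.5% DMSO. LPL mRNA was quantified by TaqMan qRT-PCR, normalized to ACTB, GAPDH and POLR2A.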
# [17] = read-out: matrix metalloproteinase-3 (MMP3), MMP3 (gene 4314); assay: LTEA_HepaRG_MMP3: Life Technologies and Expression Analysis (LTEA) Assay for matrix metalloproteinase-3 (MMP3) using HepaRG (AID 2283519)
# How it was run: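 Differentiated human HepaRG cells, plated 48 h on collagen I, were exposed in duplicate for 48 h in serum-free induction medium to eight half-log concentrations up to 100 uM in 0.5% DMSO. MMP3 mRNA was quantified by TaqMan qRT-PCR, normalised to ACTB, GAPDH and POLR2A.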
# Sequence of Nuclear factor NF-kappa-B p105 subunit (Homo sapiens) (P19838 whole entry, looked up): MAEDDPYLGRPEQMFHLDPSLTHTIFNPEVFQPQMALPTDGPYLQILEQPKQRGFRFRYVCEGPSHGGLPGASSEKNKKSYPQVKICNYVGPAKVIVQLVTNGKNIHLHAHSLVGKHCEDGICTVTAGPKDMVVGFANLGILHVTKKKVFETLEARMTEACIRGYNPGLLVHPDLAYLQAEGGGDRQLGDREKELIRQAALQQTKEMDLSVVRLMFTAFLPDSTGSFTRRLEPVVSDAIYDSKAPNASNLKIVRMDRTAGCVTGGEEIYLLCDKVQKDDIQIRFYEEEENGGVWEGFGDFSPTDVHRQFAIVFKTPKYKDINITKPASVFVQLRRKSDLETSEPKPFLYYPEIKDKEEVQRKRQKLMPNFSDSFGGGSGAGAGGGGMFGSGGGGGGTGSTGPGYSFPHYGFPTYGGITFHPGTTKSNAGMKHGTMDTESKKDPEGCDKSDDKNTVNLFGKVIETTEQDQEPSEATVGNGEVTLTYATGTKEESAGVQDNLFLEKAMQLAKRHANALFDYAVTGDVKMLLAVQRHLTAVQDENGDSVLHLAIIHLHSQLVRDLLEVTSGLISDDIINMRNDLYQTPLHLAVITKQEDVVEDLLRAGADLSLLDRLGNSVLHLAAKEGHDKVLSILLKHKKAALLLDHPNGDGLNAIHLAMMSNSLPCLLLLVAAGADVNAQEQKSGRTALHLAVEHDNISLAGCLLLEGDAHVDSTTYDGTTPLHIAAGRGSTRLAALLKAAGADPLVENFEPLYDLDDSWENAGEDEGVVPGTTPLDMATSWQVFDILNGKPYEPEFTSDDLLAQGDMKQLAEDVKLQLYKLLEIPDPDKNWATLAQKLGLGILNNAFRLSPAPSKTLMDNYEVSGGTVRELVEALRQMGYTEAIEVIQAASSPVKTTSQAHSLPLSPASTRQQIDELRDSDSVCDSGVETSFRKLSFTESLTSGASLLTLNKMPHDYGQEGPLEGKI
SMILES,outcome [1],outcome [2],outcome [3],outcome [4],outcome [5],outcome [6],outcome [7],outcome [8],outcome [9],outcome [10],"outcome (MYC, MYC (gene 4609))",outcome [11],outcome [12],outcome [13],outcome [14],outcome [15],outcome [16],outcome [17],AC50 [14]
CNCc1ccc(NC(=O)c2c[nH]c3c2C(=O)CCC3)cc1,inactive,inactive,inactive,inactive,inactive,inactive,inactive,inactive,inactive,inactive,inactive,inactive,inactive,inactive,inactive,inactive,,,
CCCCCCCCCCCCCCCO,inactive,inactive,inactive,inactive,inactive,inactive,inactive,inactive,inactive,inactive,inactive,inactive,inactive,inactive,inactive,inactive,inactive,,
CC(C)=CCCC(C)=CC=O,inactive,inactive,inactive,inactive,inactive,inactive,inactive,inactive,inactive,inactive,inactive,inactive,,inactive,inactive,inactive,,inactive,
C=CCCCCCCCCC(=O)O,inactive,inactive,inactive,inactive,inactive,inactive,inactive,inactive,inactive,inactive,inactive,inactive,inactive,inactive,,inactive,,inactive,8.21 nM (active)
